The supplement of paper PMC10849652
About 8,800 targets were measured; listed, in parts, are those with a hit and a random draw of the rest. About 0.5% of all pairs of compound and target were hits.

Columns and labels:
Assay in all cases: log2 fold change, soluble protein after heating vs DMSO (PISA); higher = thermal stabilisation; K562 lysate, 10 uM; active = over 0.2 and 3.5 SD of the protein, either way, in both replicates (recomputed)
[1] = compound: NCC(=O)Nc1ccc(-n2nc(C(F)(F)F)cc2-c2ccc3c(ccc4ccccc43)c2)cc1
How it was run: (§1)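 Soluble protein was defined as the supernatant remaining after 21,000xg for 90 min, following pooling of heated aliquots and adjustment to 0.5% NP-40 at 4°C. Before that, crude K562 extract at 1 mg/mL protein in PBS pH 7.4 with 1 mM MgCl2 was treated with 10 μM compound for 30 min and heated for 3 min across 48°C-58°C. Quantification used TMTpro 16plex LC-MS/MS with channel sums equalised, and values are log-two fold changes in thermal stability relative to solvent controls from duplicates.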

vorinostat = compound: O=C(CCCCCCC(=O)Nc1ccccc1)NO [vorinostat]
How it was run: as §1

silmitasertib = compound: O=C(O)c1ccc2c(c1)nc(Nc1cccc(Cl)c1)c1ccncc12 [silmitasertib]
How it was run: as §1

[2] = compound: O=C1NC(=O)C(c2cnc3ccccn23)=C1c1cn2c3c(cc(F)cc13)CN(C(=O)N1CCCCC1)CC2
How it was run: as §1

entospletinib = compound: c1cn2cc(-c3ccc4cn[nH]c4c3)nc(Nc3ccc(N4CCOCC4)cc3)c2n1 [entospletinib]
How it was run: as §1

Measured: log2 fold change

TP53RK (UniProt Q96S44)
inactive: [1] -0.017 | vorinostat 0.049 | silmitasertib -0.19 | [2] -0.014 | entospletinib 0.031

TERF2IP (UniProt Q9NYB0)
inactive: [1] 0.038 | vorinostat 0.072 | silmitasertib 0.008 | [2] 0.011 | entospletinib 0.011

TRIM11 (UniProt Q96F44)
active: vorinostat -0.222
inactive: [1] 0.018 | silmitasertib 0.046 | [2] -0.035 | entospletinib -0.045

TMEM97 (UniProt Q5BJF2)
UniProt Q5BJF2, sequence (Q5BJF2 whole entry, looked up): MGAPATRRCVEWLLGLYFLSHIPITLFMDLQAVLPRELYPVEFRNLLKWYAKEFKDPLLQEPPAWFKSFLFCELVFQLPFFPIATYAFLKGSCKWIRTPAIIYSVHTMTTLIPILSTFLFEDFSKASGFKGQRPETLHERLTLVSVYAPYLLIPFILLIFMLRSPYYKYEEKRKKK
inactive: [1] -0.016 | vorinostat 0.152 | silmitasertib -0.039 | [2] 0.071 | entospletinib 0.004

TPP2 (UniProt Q5VZU9)
inactive: [1] -0.125 | vorinostat -0.173 | silmitasertib 0.044 | [2] 0.002 | entospletinib 0.109

TMPO (UniProt P42167)
inactive: [1] 0.021 | vorinostat 0.104 | silmitasertib 0.012 | [2] -0.032 | entospletinib -0.031

TUBB6 (UniProt K7ES63)
inactive: [1] -0.062 | vorinostat -0.414 | silmitasertib 0.013 | [2] -0.164 | entospletinib -0.11

TRNAU1AP (UniProt Q9NX07)
inactive: [1] 0.079 | vorinostat -0.178 | silmitasertib 0.026 | [2] -0.017 | entospletinib -0.047

TBK1 (UniProt Q9UHD2)
inactive: [1] -0.04 | vorinostat -0.361 | silmitasertib 0.189 | [2] 0.125 | entospletinib 0.204

UFSP2 (UniProt Q9NUQ7)
UniProt Q9NUQ7, sequence (Q9NUQ7 whole entry, looked up): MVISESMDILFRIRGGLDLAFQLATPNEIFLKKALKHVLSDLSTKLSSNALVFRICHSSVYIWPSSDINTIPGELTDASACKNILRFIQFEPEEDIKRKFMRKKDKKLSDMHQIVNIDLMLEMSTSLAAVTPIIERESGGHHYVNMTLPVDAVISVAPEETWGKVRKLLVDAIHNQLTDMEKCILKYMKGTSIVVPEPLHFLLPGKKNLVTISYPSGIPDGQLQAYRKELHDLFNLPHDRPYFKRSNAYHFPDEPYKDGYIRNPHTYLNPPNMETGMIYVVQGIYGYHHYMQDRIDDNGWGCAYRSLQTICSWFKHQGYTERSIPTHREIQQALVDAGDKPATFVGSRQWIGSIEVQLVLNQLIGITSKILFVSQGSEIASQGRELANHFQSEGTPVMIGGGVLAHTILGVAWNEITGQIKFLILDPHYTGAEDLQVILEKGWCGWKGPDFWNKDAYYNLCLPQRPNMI
active: vorinostat 0.342
inactive: [1] -0.029 | silmitasertib 0.001 | [2] -0.021 | entospletinib -0.012

UBL4A (UniProt P11441)
inactive: [1] -0.036 | vorinostat -0.016 | silmitasertib 0.04 | [2] 0.007 | entospletinib -0.011

TCF3 (UniProt X6REB3)
inactive: [1] -0.257

TUBA1C (UniProt Q9BQE3)
active: vorinostat -0.256
inactive: [1] 0.019 | silmitasertib 0.013 | [2] 0.006 | entospletinib -0.014

TDRD3 isoform 3 (UniProt Q9H7E2)
UniProt Q9H7E2, sequence (Q9H7E2 whole entry, looked up): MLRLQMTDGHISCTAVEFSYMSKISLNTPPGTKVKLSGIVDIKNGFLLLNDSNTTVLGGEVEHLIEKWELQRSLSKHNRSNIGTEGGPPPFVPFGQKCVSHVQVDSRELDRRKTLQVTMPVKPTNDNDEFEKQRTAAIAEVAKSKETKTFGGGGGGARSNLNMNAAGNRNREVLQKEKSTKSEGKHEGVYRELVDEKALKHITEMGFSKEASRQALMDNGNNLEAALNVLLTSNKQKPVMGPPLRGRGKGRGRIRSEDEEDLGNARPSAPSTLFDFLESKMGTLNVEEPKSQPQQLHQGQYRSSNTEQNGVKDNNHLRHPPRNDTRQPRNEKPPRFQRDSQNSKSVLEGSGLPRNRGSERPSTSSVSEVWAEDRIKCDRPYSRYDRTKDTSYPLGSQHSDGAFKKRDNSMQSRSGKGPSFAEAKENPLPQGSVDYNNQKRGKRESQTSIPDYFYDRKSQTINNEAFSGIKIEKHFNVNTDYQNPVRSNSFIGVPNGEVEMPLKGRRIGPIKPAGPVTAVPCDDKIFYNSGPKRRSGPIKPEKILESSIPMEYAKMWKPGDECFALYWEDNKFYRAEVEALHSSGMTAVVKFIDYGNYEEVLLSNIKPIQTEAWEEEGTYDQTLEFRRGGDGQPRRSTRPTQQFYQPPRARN
inactive: [1] 0.23 | vorinostat -0.016 | silmitasertib -0.03 | [2] 0.008 | entospletinib -0.041

TRAPPC12 (UniProt Q8WVT3)
active: vorinostat -0.258
inactive: [1] 0.032 | silmitasertib 0.005 | [2] 0.043 | entospletinib -0.001

TBC1D8B (UniProt Q0IIM8)
inactive: [1] 0.036 | vorinostat 0.147 | silmitasertib -0.037 | [2] 0.011 | entospletinib 0.131

UBE3B (UniProt Q7Z3V4)
UniProt Q7Z3V4, sequence (Q7Z3V4 whole entry, looked up): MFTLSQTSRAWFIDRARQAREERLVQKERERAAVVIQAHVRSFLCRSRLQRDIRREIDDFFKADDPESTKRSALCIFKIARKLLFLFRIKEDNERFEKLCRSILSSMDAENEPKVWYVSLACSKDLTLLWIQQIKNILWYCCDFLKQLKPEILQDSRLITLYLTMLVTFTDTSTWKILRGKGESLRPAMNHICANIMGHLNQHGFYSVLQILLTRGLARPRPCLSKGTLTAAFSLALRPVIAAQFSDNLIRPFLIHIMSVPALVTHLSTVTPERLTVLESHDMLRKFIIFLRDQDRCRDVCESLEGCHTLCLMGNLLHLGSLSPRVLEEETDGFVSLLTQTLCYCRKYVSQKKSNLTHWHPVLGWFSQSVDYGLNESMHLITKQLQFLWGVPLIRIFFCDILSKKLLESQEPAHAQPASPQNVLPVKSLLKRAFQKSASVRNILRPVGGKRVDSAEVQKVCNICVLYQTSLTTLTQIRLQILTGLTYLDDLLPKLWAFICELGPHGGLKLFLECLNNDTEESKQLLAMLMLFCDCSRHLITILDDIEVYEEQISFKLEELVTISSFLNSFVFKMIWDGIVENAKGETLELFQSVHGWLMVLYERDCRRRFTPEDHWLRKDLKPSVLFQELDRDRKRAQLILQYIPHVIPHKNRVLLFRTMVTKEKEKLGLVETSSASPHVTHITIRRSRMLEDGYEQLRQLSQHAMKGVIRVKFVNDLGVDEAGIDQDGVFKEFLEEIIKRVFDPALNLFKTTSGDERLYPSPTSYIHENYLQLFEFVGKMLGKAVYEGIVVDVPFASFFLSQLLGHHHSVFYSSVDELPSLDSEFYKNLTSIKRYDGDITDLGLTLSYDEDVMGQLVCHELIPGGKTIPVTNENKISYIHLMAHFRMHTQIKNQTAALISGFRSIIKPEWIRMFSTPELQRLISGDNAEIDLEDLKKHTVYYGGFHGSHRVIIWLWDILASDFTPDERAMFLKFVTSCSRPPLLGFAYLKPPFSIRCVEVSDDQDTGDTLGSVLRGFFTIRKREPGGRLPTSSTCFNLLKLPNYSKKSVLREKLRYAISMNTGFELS
inactive: [1] 0.117 | silmitasertib 0.061 | [2] 0.007 | entospletinib 0.115
active: vorinostat -0.838

TRADD (UniProt Q15628)
inactive: [1] 0.034 | vorinostat -0.284 | silmitasertib 0.021 | [2] -0.029 | entospletinib 0.059

TECR (UniProt Q9NZ01)
inactive: [1] -0.031 | vorinostat 0.024 | silmitasertib 0.076 | [2] 0.032 | entospletinib 0.033

TRIM65 (UniProt Q6PJ69)
UniProt Q6PJ69, sequence (Q6PJ69 whole entry, looked up): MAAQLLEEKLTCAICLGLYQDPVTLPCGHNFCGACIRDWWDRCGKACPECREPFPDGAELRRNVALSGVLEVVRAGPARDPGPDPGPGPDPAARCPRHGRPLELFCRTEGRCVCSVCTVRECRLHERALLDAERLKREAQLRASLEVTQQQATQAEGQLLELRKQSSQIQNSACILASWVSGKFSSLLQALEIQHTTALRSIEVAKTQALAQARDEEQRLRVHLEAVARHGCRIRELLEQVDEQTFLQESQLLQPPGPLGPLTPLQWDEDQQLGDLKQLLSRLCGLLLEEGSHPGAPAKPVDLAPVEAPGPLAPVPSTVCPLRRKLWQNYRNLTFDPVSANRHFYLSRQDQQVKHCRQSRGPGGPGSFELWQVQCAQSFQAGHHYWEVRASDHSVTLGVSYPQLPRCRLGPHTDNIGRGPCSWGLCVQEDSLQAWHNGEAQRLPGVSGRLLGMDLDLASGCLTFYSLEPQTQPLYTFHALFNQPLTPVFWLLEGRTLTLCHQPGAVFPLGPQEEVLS
inactive: [1] 0.018 | vorinostat -0.094 | silmitasertib -0.006 | [2] 0.002 | entospletinib -0.009

TTC5 (UniProt Q8N0Z6)
inactive: [1] -0.003 | silmitasertib -0.029 | [2] -0.018 | entospletinib 0.051
active: vorinostat -0.257

TMEM167B (UniProt Q9NRX6)
inactive: [1] 0.019 | vorinostat 0 | silmitasertib 0.009 | [2] -0.033 | entospletinib 0.031

TUT4 (UniProt Q5TAX3)
active: vorinostat -0.398
inactive: [1] 0.072 | silmitasertib 0.018 | [2] -0.048 | entospletinib -0.029

TOX4 (UniProt O94842)
inactive: [1] -0.021 | vorinostat -0.018 | silmitasertib -0.037 | [2] -0.025 | entospletinib -0.006

TXNIP (UniProt Q9H3M7)
inactive: [1] -0.076 | silmitasertib 0.04 | [2] -0.051 | entospletinib 0.024
active: vorinostat -0.399

TROAP (UniProt Q12815)
inactive: [1] 0.003 | silmitasertib 0.003 | [2] 0.014 | entospletinib -0.057
active: vorinostat -0.382

TUBB1 (UniProt Q9H4B7)
inactive: [1] -0.038 | silmitasertib -0.003 | [2] 0.033 | entospletinib 0.011
active: vorinostat -0.326

TCP11L1 (UniProt Q9NUJ3)
inactive: [1] 0 | silmitasertib -0.043 | [2] 0.006 | entospletinib 0.019
active: vorinostat -0.317

TJP1 (UniProt G3V1L9)
active: vorinostat -0.484
inactive: [1] -0.044 | silmitasertib -0.061 | [2] 0.127

UBR4 (UniProt Q5T4S7)
inactive: [1] 0 | vorinostat -0.14 | silmitasertib 0.027 | [2] -0.008 | entospletinib 0.009

TTC37 (UniProt Q6PGP7)
inactive: [1] 0.136 | vorinostat 0.153 | silmitasertib 0.03 | [2] 0.046

TBRG4 (UniProt Q969Z0)
inactive: [1] 0.017 | vorinostat -0.238 | silmitasertib 0.034 | [2] 0.008 | entospletinib 0.042

TUBA4A (UniProt P68366)
active: vorinostat -0.736
inactive: [1] 0.066 | silmitasertib 0.077 | [2] 0.051 | entospletinib -0.045

TRIM56 (UniProt Q9BRZ2)
inactive: [1] -0.022 | silmitasertib -0.043 | [2] -0.016 | entospletinib -0.004
active: vorinostat -0.428

TBC1D23 (UniProt Q9NUY8)
active: vorinostat -0.252
inactive: [1] 0.031 | silmitasertib -0.023 | [2] -0.001 | entospletinib 0

UBR3 isoform 4 (UniProt Q6ZT12)
inactive: [1] -0.011 | silmitasertib 0.023 | [2] -0.005 | entospletinib -0.003
active: vorinostat -0.43

TPM1 isoform 4 (UniProt P09493)
inactive: [1] -0.053 | vorinostat 0.052 | silmitasertib -0.03 | [2] -0.041 | entospletinib 0.006

TRIM33 (UniProt H0Y612)
inactive: [1] -0.039 | silmitasertib 0.061 | [2] 0.03 | entospletinib 0.084
active: vorinostat -0.335

TMEM14C (UniProt Q9P0S9)
inactive: [1] -0.032 | vorinostat -0.018 | silmitasertib 0.013 | [2] 0.058 | entospletinib 0.091

TELO2 (UniProt Q9Y4R8)
inactive: [1] 0.003 | silmitasertib 0.117 | [2] 0.011 | entospletinib 0.011
active: vorinostat -0.361

TUBB (UniProt P07437)
active: vorinostat -0.529
inactive: [1] 0.025 | silmitasertib 0.009 | [2] 0.032 | entospletinib -0.018

UBTF (UniProt P17480)
active: vorinostat -0.315
inactive: [1] -0.045 | silmitasertib 0.044 | [2] -0.012 | entospletinib 0.032

TBL3 (UniProt Q12788)
UniProt Q12788, sequence (Q12788 whole entry, looked up): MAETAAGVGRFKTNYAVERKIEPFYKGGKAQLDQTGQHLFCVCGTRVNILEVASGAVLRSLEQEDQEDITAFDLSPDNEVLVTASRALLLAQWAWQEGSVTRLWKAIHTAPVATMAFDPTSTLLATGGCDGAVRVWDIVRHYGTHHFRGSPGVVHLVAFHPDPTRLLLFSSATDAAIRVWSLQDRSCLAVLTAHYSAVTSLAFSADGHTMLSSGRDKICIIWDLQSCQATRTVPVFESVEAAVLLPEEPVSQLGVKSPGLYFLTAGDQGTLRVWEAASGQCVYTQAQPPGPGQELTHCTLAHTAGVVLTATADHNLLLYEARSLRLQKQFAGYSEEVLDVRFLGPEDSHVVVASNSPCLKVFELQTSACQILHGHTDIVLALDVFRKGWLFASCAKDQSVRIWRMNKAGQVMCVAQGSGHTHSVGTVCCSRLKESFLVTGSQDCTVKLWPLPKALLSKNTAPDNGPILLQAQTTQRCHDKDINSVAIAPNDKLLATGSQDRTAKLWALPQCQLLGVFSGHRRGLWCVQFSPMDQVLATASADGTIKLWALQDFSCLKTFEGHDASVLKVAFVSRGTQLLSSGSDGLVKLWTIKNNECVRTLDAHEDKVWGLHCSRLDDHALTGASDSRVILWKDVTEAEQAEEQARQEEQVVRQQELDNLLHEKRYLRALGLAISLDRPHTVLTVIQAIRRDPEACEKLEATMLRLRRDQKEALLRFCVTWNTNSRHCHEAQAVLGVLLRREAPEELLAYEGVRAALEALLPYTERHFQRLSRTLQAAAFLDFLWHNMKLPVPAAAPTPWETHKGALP
active: vorinostat -0.263
inactive: [1] 0.015 | silmitasertib -0.011 | [2] -0.001 | entospletinib -0.023

TBCE (UniProt Q15813)
inactive: [1] -0.029 | silmitasertib 0.018 | [2] -0.025 | entospletinib 0.021
active: vorinostat -0.27

TDRKH (UniProt Q9Y2W6)
inactive: [1] -0.031 | vorinostat -0.223 | silmitasertib 0.024 | [2] -0.052 | entospletinib 0.056

UBP1 (UniProt Q9NZI7)
inactive: [1] -0.002 | vorinostat -0.182 | silmitasertib 0.008 | [2] -0.01 | entospletinib -0.002

UBL5 (UniProt Q9BZL1)
inactive: [1] -0.027 | vorinostat -0.078 | silmitasertib 0.065 | [2] 0.077 | entospletinib -0.049

TPD52L2 isoform 7 (UniProt O43399)
inactive: [1] -0.043 | vorinostat 0.148 | silmitasertib -0.044 | [2] -0.027 | entospletinib -0.016

TFPI (UniProt P10646)
inactive: [1] 0.067 | vorinostat 0.106 | silmitasertib 0.01 | [2] -0.063 | entospletinib -0.057

TRIP13 (UniProt Q15645)
inactive: [1] 0.002 | silmitasertib 0.061 | [2] -0.002 | entospletinib 0.022
active: vorinostat -0.472

UCHL5 (UniProt Q5LJA9)
inactive: [1] -0.017 | silmitasertib 0.004 | [2] -0.086 | entospletinib -0.011
active: vorinostat -0.361

UBR5 (UniProt O95071)
inactive: [1] 0.009 | silmitasertib 0.011 | [2] -0.011 | entospletinib -0.006
active: vorinostat -0.234

TNIK isoform 4 (UniProt Q9UKE5)
UniProt Q9UKE5, sequence (Q9UKE5 whole entry, looked up): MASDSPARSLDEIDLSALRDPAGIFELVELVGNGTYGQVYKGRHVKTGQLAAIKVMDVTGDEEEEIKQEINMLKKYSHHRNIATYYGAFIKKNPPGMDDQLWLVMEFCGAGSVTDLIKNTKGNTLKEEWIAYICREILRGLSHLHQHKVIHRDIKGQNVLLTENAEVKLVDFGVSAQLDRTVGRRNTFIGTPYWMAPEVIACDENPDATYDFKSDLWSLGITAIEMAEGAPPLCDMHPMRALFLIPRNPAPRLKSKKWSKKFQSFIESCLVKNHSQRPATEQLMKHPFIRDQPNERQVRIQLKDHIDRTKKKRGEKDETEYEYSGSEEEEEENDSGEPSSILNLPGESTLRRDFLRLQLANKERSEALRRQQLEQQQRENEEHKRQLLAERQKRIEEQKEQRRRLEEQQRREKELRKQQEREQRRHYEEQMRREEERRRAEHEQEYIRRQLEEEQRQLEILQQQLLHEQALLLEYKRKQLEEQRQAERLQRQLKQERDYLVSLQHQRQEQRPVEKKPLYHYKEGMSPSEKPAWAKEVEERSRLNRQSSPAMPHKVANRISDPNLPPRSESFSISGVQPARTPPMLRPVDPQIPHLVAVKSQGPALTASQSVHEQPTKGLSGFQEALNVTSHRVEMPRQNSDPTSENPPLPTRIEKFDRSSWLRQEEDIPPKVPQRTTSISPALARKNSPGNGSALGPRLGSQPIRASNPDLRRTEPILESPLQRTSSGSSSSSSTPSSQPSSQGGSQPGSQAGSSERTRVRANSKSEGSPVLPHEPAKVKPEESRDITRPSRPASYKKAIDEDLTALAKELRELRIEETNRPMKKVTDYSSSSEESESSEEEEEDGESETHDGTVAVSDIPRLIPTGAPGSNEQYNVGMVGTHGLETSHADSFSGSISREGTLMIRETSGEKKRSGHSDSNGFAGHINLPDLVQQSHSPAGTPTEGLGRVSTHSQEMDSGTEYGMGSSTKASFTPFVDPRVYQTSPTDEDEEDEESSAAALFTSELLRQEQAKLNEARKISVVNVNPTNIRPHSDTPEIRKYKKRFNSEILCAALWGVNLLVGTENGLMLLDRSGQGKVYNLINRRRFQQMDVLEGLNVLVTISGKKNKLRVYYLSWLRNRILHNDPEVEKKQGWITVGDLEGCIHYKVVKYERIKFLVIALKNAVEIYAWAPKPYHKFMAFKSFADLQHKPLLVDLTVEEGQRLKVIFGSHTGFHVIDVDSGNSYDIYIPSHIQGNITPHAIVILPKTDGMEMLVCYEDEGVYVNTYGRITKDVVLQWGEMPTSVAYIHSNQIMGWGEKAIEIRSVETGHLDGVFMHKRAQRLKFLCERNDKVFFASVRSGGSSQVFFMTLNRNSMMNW
inactive: [1] -0.019 | vorinostat -0.135 | silmitasertib 0.004 | [2] -0.114 | entospletinib 0.208

TRIM23 (UniProt P36406)
inactive: [1] 0.064 | vorinostat 0.073 | silmitasertib -0.03 | [2] -0.02 | entospletinib -0.032
